Screening data: PubChem, National Center for Advancing Translational Sciences (NCATS)
HT1080NT lethal – kills 2HG-producing HT-1080-NT fibrosarcoma cells. Potency, µM (titrated, usually from 46.1 µM), for the others: at the highest dose activity, negative = less viability, most hits filed as cytotoxic. 360,000 tested, 1.6% active. HT-1080-NT fibrosarcoma viability, CellTiter-Glo ATP luminescence, 48 h. AID 686970;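 further: NT is the 2HG producing partner of a matched IDH1 knockdown line; potency means the concentration at half of the fitted maximal effect; 0% = DMSO-treated cells and -100% = media-only wells without cells; nearly all actives have a fitted effect of over 55% in size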
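Toxicity toward the 2HG-producing NT line was scored as %Activity, normalised to DMSO and no-cell wells, from CellTiter-Glo luminescence after 48 hours' treatment.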
12-LOX inh – inhibitors of human 12S-lipoxygenase ALOX12 | P18054 | purified 12hLO, xylenol orange hydroperoxide absorbance | Potency, µM (highest dose often 108 µM), for the others: at the top dose activity change, negative = inhibition, usual class: inhibitors | 580,000 tested, 1.1% active; further: potency means the concentration at half of the fitted maximal effect
Target sequence (P18054 whole entry, looked up): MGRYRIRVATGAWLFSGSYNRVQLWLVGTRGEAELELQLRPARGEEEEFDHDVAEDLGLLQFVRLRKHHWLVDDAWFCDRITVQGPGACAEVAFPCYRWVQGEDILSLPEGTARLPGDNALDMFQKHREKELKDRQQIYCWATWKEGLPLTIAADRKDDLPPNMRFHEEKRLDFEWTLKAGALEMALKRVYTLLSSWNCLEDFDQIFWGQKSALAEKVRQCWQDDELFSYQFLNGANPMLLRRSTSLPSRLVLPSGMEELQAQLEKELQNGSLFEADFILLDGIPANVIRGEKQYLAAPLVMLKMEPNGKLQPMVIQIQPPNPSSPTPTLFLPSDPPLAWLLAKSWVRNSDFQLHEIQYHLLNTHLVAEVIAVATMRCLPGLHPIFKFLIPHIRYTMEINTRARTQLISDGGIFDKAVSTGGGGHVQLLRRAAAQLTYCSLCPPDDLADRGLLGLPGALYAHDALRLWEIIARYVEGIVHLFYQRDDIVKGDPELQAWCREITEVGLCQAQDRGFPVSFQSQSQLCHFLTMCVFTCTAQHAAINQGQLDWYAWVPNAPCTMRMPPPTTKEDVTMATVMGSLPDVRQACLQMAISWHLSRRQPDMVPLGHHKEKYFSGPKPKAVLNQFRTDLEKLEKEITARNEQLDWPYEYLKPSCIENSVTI
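Purified human 12hLO (150 nM final) in 25 mM Hepes, 0.01% Triton X-100, pH 7.0 was preincubated 15 min at room temperature with compound. Then 40 uM arachidonic acid was added, 30 min. Hydroperoxide was read by Fe-XO absorbance ratio 573/405 nm.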
HT1080 IDH1KD tx – kills HT-1080 cells with IDH1 knockdown | 360,000 tested, 2% active | Potency, µM (doses to about 46.1 µM), for the others: at the top dose activity, negative = toxicity, actives largely listed as cytotoxic | AID 686971 | HT-1080 IDH1 knockdown viability, ATP luminescence, 48 h;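 further: potency means the concentration at half of the fitted maximal effect; 0% = DMSO wells and -100% = cell-free medium wells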
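After a 2 h attachment period, IDH1KD HT-1080 cells took pin-transferred compound for 48 h at 37 °C; ATP-based luminescence after 10 min room-temperature reagent incubation reported viability.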
TDP1 cell CPT – growth inhibition of DT40 Tdp1-/-;hTDP1 cells with camptothecin (screen for TDP1 inhibitors) | chicken DT40 Tdp1-/-;hTDP1 cells + 20 nM CPT, ATP luminescence, 48 h | Potency, µM (series often up to 46.2 µM), for inactives: top-dose activity change, negative = growth inhibition, actives largely listed as inhibitors | 420,000 tested, 12% active | AID 686979; further: potency means the concentration at half of the fitted maximal effect; nearly all actives have a fitted effect of over 55% in size
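Chicken DT40 Tdp1-/- cells complemented with human TDP1, 400 cells/well, exposed to compounds plus 20 nM camptothecin for at least 48 h at 37 C; viability read as ATP content by CellTiter-Glo luminescence.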
IL1B secr inh – inhibitors of inflammasome signaling (IL-1 beta secretion). THP-1 LPS/ATP IL-1B secretion, AlphaLISA, 16 h; active compounds read low. activity change, % at 57.5 µM. 360,000 tested, 4.7% active; in the data active means activity change below about -50%; inconclusive means mostly about -30% to -49%
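THP-1 cells pretreated 1 hr with compounds (up to 57.5 uM final), then stimulated with LPS (250 ng/mL final) plus ATP (1.25 mM final); secreted IL-1B measured by AlphaLISA after 16 hr, decreased signal indicating inhibition.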
DT40 TDP1 no CPT – qHTS for Inhibitors of human tyrosyl-DNA phosphodiesterase 1 (TDP1): qHTS in cells in absence of CPT. AID 686978, 2013. 420,000 tested, 15% active. Potency, µM (titrated, usually from 46.2 µM), for the others: at the top dose activity change, negative = growth inhibition, usual class: inhibitors. DT40 Tdp1-/- hTDP1 cells, no CPT, ATP luminescence, 48 h; further: potency means the concentration at half of the fitted maximal effect; nearly all actives have a fitted effect of over 55% in size
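Chicken DT40 Tdp1-/- cells complemented with human TDP1, screened without camptothecin (DMSO vehicle only), 400 cells/well. Compounds pin-transferred, cells incubated at 37 °C for at least 48 hr. Growth read as ATP-dependent luminescence (CellTiter-Glo, 30 min at RT).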
* marks the source's active call; other numbers are inactive results; ? = inconclusive; nt = not tested or not shown; [ ] = dose if it differs, or a comment. The sample as a whole holds a higher share of hits than the screen did. Unless noted, the call rests on the fitted dose curve; in most records, active means well fitted curve in the direction sought with a large enough effect; inconclusive means small, poorly fitted or top-dose-only effect, or another doubt; inactive means no such curve, though single readings can be large; an effect the other way counts as inactive or inconclusive. Unless noted, on the % scale 0 is the no-effect control and ±100 the full control effect.

SMILES | HT1080NT lethal | 12-LOX inh | HT1080 IDH1KD tx | TDP1 cell CPT | IL1B secr inh | DT40 TDP1 no CPT
CC1CCN(C(C)CNC(=O)Cc2coc(-c3ccccc3)n2)CC1 (stereo unspecified) | nt | 26.3% | nt | nt | nt | nt
O=C(NCc1ccc2c(c1)OCO2)C1CCN(S(=O)(=O)c2ccc(Br)s2)CC1 | -5.0% | 0.0% | -7.3% | -22.3% | -14.8 | 20.6µM*
COCCNC(=O)C[C@@H]1C[C@H]2O[C@H](CNC(=O)N3CCOCC3)[C@@H](O)[C@H]2O1 | nt | 46.7%[176 µM] | nt | nt | nt | nt
CC(C)CN(C(=O)c1ccco1)c1nc2ccccc2s1 | -9.3% | -3.1% | -17.8% | -14.9% | 24.1 | ?
CCOC(=O)c1cc(-c2ccccc2)n(CC2CC(c3ccc(OC)cc3)=NO2)n1 (stereo unspecified) | -1.1% | 2.0% | 0.4% | 23.1µM* | 2.0 | 23.1µM*
COc1ccc(-c2noc(N3CCC(C(=O)NC(C)c4ccccc4)CC3)n2)cc1 (stereo unspecified) | 0.0% | 2.2% | -10.8% | ? | -0.6 | 25.9µM*
O=C(c1ccccc1)N1CCC2(CC1)COc1ccccc1CN2 | nt | 27.8%[176 µM] | nt | nt | nt | nt
COc1ccc(N(C(C)C(=O)Nc2ccc(S(=O)(=O)N3CCCCC3)cc2)S(C)(=O)=O)cc1 (stereo unspecified) | -1.5% | -32.5% | -8.2% | ? | 5.4 | 29.1µM*
CCC(=O)Nc1ccc2c3c(cccc13)CC2 | nt | -23.5% | nt | nt | nt | nt
Cc1cc(C)c(Cn2c(C(O)c3ccccc3)nc3ccccc32)c(C)c1 (stereo unspecified) | nt | -10.6% | nt | 18.4µM* | nt | 9.2µM*
CC(C)(C)OC(=O)C[C@@H]1C/C=C\C[C@H](CC(=O)N[C@H](CO)Cc2ccccc2)C(=O)N[C@@H](Cc2ccccc2)COC1=O | -0.3% | -1.7% | 0.9% | ? | -11.1 | ?
CCNC(=O)C1(C)CCCN(C(=O)c2cc(C)n(C(C)(C)C)n2)C1 (stereo unspecified) | 16.9% | -11.2% | ? | 7.31µM* | 22.5 | -25.0%
COc1cccc(CN2Cc3c(CN(C)Cc4ccccc4)nnn3CCC2=O)c1 | nt | 29.4%[176 µM] | nt | nt | nt | nt
Cc1c(Cl)cccc1NC(=O)C(C)N1CCC(C(=O)NCc2ccccc2)CC1 (stereo unspecified) | nt | -22.2% | nt | nt | nt | nt
O=C(NCCc1noc(C2CC2)n1)C1CCCC1 | nt | -1.4% | nt | nt | nt | nt
COc1ccccc1NC(=O)COc1ccc(C(F)(F)F)cc1[N+](=O)[O-] | -2.4% | -7.6% | -16.9% | ? | 3.2 | 18.4µM*
Cc1cc(C)cc(S(=O)(=O)c2cn(C)c3cc(N4CCCC4)c(F)cc3c2=O)c1 | nt | -12.6% | nt | -3.3% | nt | 4.9%
CC(OC(=O)c1cc2c(F)cccc2s1)C(=O)N1CCNC1=O (stereo unspecified) | nt | 10.4% | nt | nt | nt | nt
CC(CNC(=O)Cn1ccc2cc(S(=O)(=O)N3CCCCC3)ccc21)c1ccccc1 (stereo unspecified) | nt | ? | nt | ? | nt | 20.6µM*
COc1cc2c(C(=O)N3CCN(c4cccc(Cl)c4)CC3)cn(C)c(=O)c2cc1OC | ? | -14.0% | 11.6µM* | 5.17µM* | 2.1 | 3.66µM*
COc1ccc(/C(C)=N/NC(=S)Nc2cc(C)ccc2C)cc1 | -10.2% | 44.7µM* | -6.0% | 23.1µM* | 13.4 | 23.1µM*
COCCCn1c(SCc2ccccc2F)nc2c(sc3ccccc32)c1=O | nt | -19.6% | nt | ? | nt | 14.6µM*
O=C(NCC1CCN(C(=O)c2ccc([N+](=O)[O-])cc2)CC1)C(=O)Nc1ccccc1 | 20.1% | -7.1% | 11.1% | ? | 20.0 | 20.6µM*
CCO[C@@H]1OC(C(=O)N2CCN(Cc3ccccc3)CC2)=C[C@H](c2csc3ccccc23)[C@H]1CCCO | ? | 63.7% | -22.7% | 13µM* | -54.4* | 29.1µM*
CCOc1cc(C)c(CN2CCC3(C2)CN(C)C(=O)O3)cc1C(C)C (stereo unspecified) | nt | 59.4% | nt | nt | nt | nt
SMILES | HT1080NT lethal | 12-LOX inh | HT1080 IDH1KD tx | TDP1 cell CPT | IL1B secr inh | DT40 TDP1 no CPT
CSCCC(NS(=O)(=O)c1ccc2c(c1)oc(=O)n2C)C(=O)N1CCN(c2cccc(Cl)c2)CC1 (stereo unspecified) | nt | -11.2% | nt | ? | nt | 20.6µM*
COc1ccc(CN2CCN3C(=O)N(Cc4ccc(OC)cc4)C[C@H]3C2)cc1 | nt | -36.4%[176 µM] | nt | nt | nt | nt
CC(=O)OCON[N+]([O-])=NC(C)C | nt | nt | nt | 11.2µM* | nt | ?
CC(C)C[C@H](NC(=O)[C@H](CCc1ccccc1)NC(=O)CN1CCOCC1)C(=O)N[C@@H](Cc1ccccc1)C(=O)N[C@@H](CC(C)C)C(=O)[C@@]1(C)CO1 | nt | -15.3%[57.4 µM] | nt | 0.0067µM* | nt | 0.0042µM*
O=C(CSc1nnc(-c2cccc(S(=O)(=O)N3CCOCC3)c2)n1C1CCCCCC1)NCc1ccccc1 | 3.0% | -15.7% | -3.2% | 22.4µM* | -21.5 | ?
O=C(NCc1ccccc1)C1C(c2ccccc2)=Nc2ccccc2N1C(=O)c1ccncc1 (stereo unspecified) | -17.2% | -0.8% | -5.1% | -8.9% | -13.5 | -14.3%
O=C1CC(c2ccccc2)N(C(=O)C2CC2)CCCN(C(=O)c2ccc3cc[nH]c3c2)CCN1 (stereo unspecified) | nt | 15.9% | nt | nt | nt | nt
COc1ccc(C(=O)N2CCCC(c3cc(C(=O)NCc4ccc(F)cc4)no3)C2)cc1 (stereo unspecified) | -5.2% | -4.1% | -8.0% | 14.6µM* | -15.7 | ?
